“And” between values parts separate entries of the source, which are not always exact repeats. Equal values may be shown once. In all, about 5,500 compounds went through this assay and about 2,000 (36%) were called active. Inconclusive results (about 18%) are left out. Rule as the data show it: active = normalized growth mostly below about 0.91 (no sharp cut-off); inconclusive = no clear call, values can overlap the other calls; inactive = mostly above about 0.92. The list shows a part of the results.
Assay: chemical genetic growth profiling, strain panel (AID 1159580);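 also: tested at 20 µM; growth read once vehicle control cultures reached saturation at 30 °C; 1 = growth at the plate median or of vehicle wells; lower values mean less growth of the strain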
Settings: S. cerevisiae deletion strains, growth OD

Measured: normalized growth

C=Cc1c2[nH]c(c1C)C=c1[nH]c(c(C)c1C=C)=CC1N=C(C=c3[nH]c(c(C)c3CCC(=O)O)=C2)C(CCC(=O)O)=C1C (configuration not stated)
inactive: locus YAL013W, strain DEP1, hits give low values 0.975 | locus YAL021C, strain ccr4, hits give low values 0.954 | locus YAL026C, strain drs2, hits give low values 1.02 | locus YAL030W, strain snc1, hits give low values 1.03 | locus YBL061C, strain skt5, hits give low values 1.02 | locus YBR009C, strain hhf1, hits give low values 1.02 | locus YBR021W, strain FUR4, hits give low values 1.01 | locus YBR023C, strain chs3, hits give low values 1.01 | locus YBR171W, strain sec66, hits give low values 1.08 | locus YBR229C, strain ROT2, hits give low values 0.961 | locus YBR231C, strain swc5, hits give low values 1.02 | locus YBR279W, strain paf1, hits give low values 1.01 | locus YCL011C, strain gbp2, hits give low values 1.05 | locus YCL016C, strain dcc1, hits give low values 1 | locus YCL029C, strain bik1, hits give low values 0.979 | locus YCL061C, strain MRC1, hits give low values 1.03 | locus YCL069W, strain vba3, hits give low values 1.02 | locus YCR088W, strain abp1, hits give low values 1.04 | locus YDL005C, strain med2, hits give low values 1.01 | locus YDL035C, strain GPR1, hits give low values 0.975 | locus YDL040C, strain nat1, hits give low values 0.993 | locus YDL074C, strain BRE1, hits give low values 0.988 | locus YDL101C, strain DUN1, hits give low values 0.981 | locus YDL134C, strain PPH21, hits give low values 0.988 | locus YDL185W, strain tfp1, hits give low values 0.983 | locus YDL192W, strain arf1, hits give low values 0.976 | locus YDR001C, strain nth1, hits give low values 1.03 | locus YDR069C, strain doa4, hits give low values 1.06 | locus YDR101C, strain arx1, hits give low values 0.987 | locus YDR137W, strain rgp1, hits give low values 1 | locus YDR150W, strain NUM1, hits give low values 0.973 | locus YDR159W, strain sac3, hits give low values 1.03 | locus YDR162C, strain NBP2, hits give low values 0.96 | locus YDR195W, strain ref2 1.03 | locus YDR297W, strain sur2, hits give low values 1.01 | locus YDR318W, strain mcm21, hits give low values 0.989 | locus YDR334W, strain swr1, hits give low values 1.04 | locus YDR335W, strain msn5, hits give low values 1.01 | locus YDR388W, hits give low values 0.999 | locus YDR392W, strain spt3, hits give low values 0.909 | locus YDR502C, strain sam2, hits give low values 0.952 | locus YEL003W, strain gim4, hits give low values 1.05 | locus YEL037C, strain rad23, hits give low values 1.02 | locus YEL061C, strain CIN8 (second series), hits give low values 1.02 | locus YEL061C, strain CIN8, hits give low values 0.986 | locus YER015W, strain faa2, hits give low values 1.04 | locus YER016W, strain bim1, hits give low values 1.02 | locus YER110C, hits give low values 0.972 | locus YER111C, strain swi4, hits give low values 1.03 | locus YER155C, strain BEM2 (second series), hits give low values 1.07 | locus YER155C, strain BEM2, hits give low values 1 | locus YER167W, strain BCK2, hits give low values 0.982 | locus YFR010W, strain ubp6, hits give low values 1.04 | locus YGL078C, strain dbp3, hits give low values 1.02 | locus YGL086W, strain mad1, hits give low values 0.938 | locus YGL167C, strain pmr1, hits give low values 1.02 | locus YGL173C, strain kem1, hits give low values 1.02 | locus YGL227W, strain vid30, hits give low values 1.05 | locus YGL240W, strain doc1, hits give low values 0.977 | locus YGL248W, strain PDE1, hits give low values 0.995 | locus YGL253W, strain hxk2, hits give low values 0.988 | locus YGR078C, strain PAC10, hits give low values 0.994 | locus YGR135W, strain pre9, hits give low values 0.961 | locus YGR229C, strain SMI1, hits give low values 0.923 | locus YGR252W, strain gcn5, hits give low values 1.05 | locus YHR013C, strain ard1, hits give low values 0.975 | locus YHR027C, strain rpn1, hits give low values 1.06 | locus YHR030C, strain SLT2, hits give low values 1 and 1.03 | locus YHR079C, strain IRE1 (second series), hits give low values 0.99 | locus YHR079C, strain IRE1, hits give low values 1.07 | locus YHR094C, strain hxt1, hits give low values 0.996 | locus YHR129C, strain ARP1, hits give low values 0.995 | locus YHR142W, strain chs7, hits give low values 0.975 | locus YHR200W, strain rpn10, hits give low values 0.97 | locus YIL066C, strain RNR3, hits give low values 0.982 | locus YIL073C, strain SPO22, hits give low values 1.01 | locus YIL125W, strain kgd1, hits give low values 1.02 | locus YIR030C, strain dcg1, hits give low values 0.986 | locus YJL092W, strain hpr5, hits give low values 1.02 | locus YJL095W, strain BCK1 (second series), hits give low values 1.02 | locus YJL095W, strain BCK1, hits give low values 1.02 and 1.01 | locus YJL115W, strain asf1, hits give low values 1.02 | locus YJL129C, strain trk1, hits give low values 1.04 | locus YJL134W, strain LCB3, hits give low values 0.988 | locus YJL154C, strain vps35, hits give low values 1.02 | locus YJL164C, strain tpk1, hits give low values 0.968 | locus YJL166W, strain qcr8, hits give low values 0.945 | locus YJL168C, strain set2, hits give low values 0.996 | locus YJL187C, strain SWE1 (second series), hits give low values 1 | locus YJL187C, strain SWE1, hits give low values 1 | locus YJR043C, strain POL32, hits give low values 0.962 | locus YJR066W, strain TOR1, hits give low values 0.995

Source: PubChem BioAssay AID1159580 (chemical genetic matrix, 2015)
